Records with an inconclusive call do not appear. Calls of active or inactive are those of the source. Unless noted, calls follow the shape of the dose curve; as a rule, active = well fitted curve in the direction sought with a large enough effect; inconclusive = small, poorly fitted or top-dose-only effect, or another doubt; inactive = no such curve, though single readings can be large; an effect the other way counts as inactive or inconclusive.
How the values were obtained:
[1] = qHTS profiling of the MIPE4 collection as inhibitors of Plasmodium falciparum (3D7) proliferation (AID 743344; call rule not given here;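 also: scaled between DMSO vehicle wells and 0.29 µM artemisinin as full inhibition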); conditions: P. falciparum 3D7 in erythrocytes, SYBR Green DNA fluorescence, 72 h; at 28.5 µM unless noted
Summary of the method: (§1)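 Parasite DNA was quantified by SYBR Green I fluorescence (ex 485, em 535 nm) after overnight lysis in saponin/Triton buffer at room temperature. Cultures at 0.3% parasitemia and 2.5% hematocrit were first exposed to compound for 72 h at 37 C; signals were normalised to artemisinin (0.29 uM) and vehicle wells.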

[2] = qHTS profiling of the MIPE4 collection as inhibitors of Plasmodium falciparum (DD2) proliferation (AID 743345; call rule not given here); conditions: P. falciparum Dd2 in erythrocytes, SYBR Green DNA, 72 h; at 28.5 µM unless noted
Summary of the method: as §1

[3] = qHTS profiling of the MIPE4 collection as inhibitors of Plasmodium falciparum (DD2) proliferation (Rep 2) (AID 743346; call rule not given here); conditions: P. falciparum Dd2 in erythrocytes, SYBR Green DNA, 72 h; at 28.5 µM unless noted
Summary of the method: as §1

[4] = qHTS profiling of the MIPE4 collection as inhibitors of Plasmodium falciparum (HB3) proliferation (AID 743347; call rule not given here;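 also: plate controls were DMSO vehicle wells for no effect and artemisinin wells for full effect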); conditions: P. falciparum HB3 in erythrocytes, SYBR Green DNA, 72 h; at 28.5 µM unless noted
Summary of the method: as §1

[5] = High-throughput drug toxicity screening in the BPDCN cell line Gen2.2 (AID 1224824; call rule not given here;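 also: cells exposed to compounds for 48 h before reading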); conditions: Gen2.2 BPDCN cells; at 45.8 µM (top of the series) unless noted
Summary of the method: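 Seed 500 exponentially growing Gen2.2 cells/well; add compounds by pin tool; incubate 48 h, 37 °C, 5% CO2; add CellTiter-Glo, 15 min RT; read luminescence. % activity vs DMSO (100%) and bortezomib (0%).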

[6] = High-throughput drug toxicity screening in the BPDCN cell line Cal-1 (AID 1224825; call rule not given here); conditions: Cal-1 BPDCN cell viability, qHTS; at 45.8 µM (top of the series) unless noted
Summary of the method: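 Percent activity derived from CellTiter-Glo luminescence, scaling DMSO to 100% and 9.2 uM final bortezomib to 0%. BPDCN Cal-1 cells (500/well, RPMI plus 10% FBS) incubated with compounds 48 hours at 37C before reading.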

[7] = qHTS assay for measurement of the activity of small molecule inhibitors on Zika virus induced Caspase-3 activity in human iPSC derived neural progenitor cells (hNPCs) (AID 1224857); also: % of control where 0% means no effect; nearly all actives have a fitted effect of over 65% in size
Summary of the method: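 Percent inhibition of virus-induced caspase-3/7 luminescence (Caspase-Glo), scaled between uninfected cells and Zika-infected cells. hNPCs received compound 1 hr before ZIKV at 2 FFU/cell, with 6 hours infection at 37 C.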

[8] = qHTS assay for measurement of the activity of small molecule inhibitors on Zika virus induced Caspase-3 activity in human astrocytoma cells (AID 1224859);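 also: plate controls were ZIKV-infected untreated cells for no effect and uninfected cells for full effect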
Summary of the method: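 Luminescent caspase-3/7 read-out (30 min reagent, room temperature) in human SNB-19 cells infected 6 h with ZIKV (2 FFU/cell) after 1 h compound pre-incubation; Data were normalised to uninfected and infected wells.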

[9] = qHTS Screen of the MIPE 4.0 Collection Against Ewings Sarcoma (RDES) (AID 1259252); also: nearly all actives have a fitted effect of over 35% in size; also: potency is read from the fitted curve at half-maximal effect
Summary of the method: (§2)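 CellTiter-Glo luminescence after 48 h compound exposure (titration) gave viability; percent activity used DMSO-treated cells as no inhibition and medium-only wells as full inhibition. Cells grown in RPMI/5% FBS, dosed 4 h post-seeding.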

[10] = qHTS Screen of the MIPE 4.0 Collection Against Ewings Sarcoma (EW8) (AID 1259255); also: nearly all actives have a fitted effect of over 35% in size; also: potency is read from the fitted curve at half-maximal effect;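 as to viability: 100% = DMSO-treated cells and 0% = medium-only wells without cells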
Summary of the method: as §2

[11] = qHTS Screen of the MIPE 4.0 Collection Against Ewings Sarcoma (TC32) (AID 1259256); also: nearly all actives have a fitted effect of over 45% in size; also: potency is read from the fitted curve at half-maximal effect
Summary of the method: as §2

[12] = P-glycoprotein substrates identified in KB-8-5-11 adenocarcinoma cell line, qHTS therapeutic library screen (AID 1346987); also: nearly all actives have a fitted effect of over 65% in size; also: potency is read from the fitted curve at half-maximal effect
Summary of the method: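 Luminescence from CellTiter-Glo, read 5 min after addition, quantified survival of KB-8-5-11 (P-gp-overexpressing) cells exposed to compounds for 72 h. AC50 was derived from concentration-response curves.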

[13] = qHTS Screen of the MIPE 4.0 Collection Against Ewings Sarcoma (TC71) (AID 1259253); also: nearly all actives have a fitted effect of over 40% in size; also: potency is read from the fitted curve at half-maximal effect
Summary of the method: as §2

[14] = P-glycoprotein substrates identified in KB-3-1 adenocarcinoma cell line, qHTS therapeutic library screen (AID 1346986); also: nearly all actives have a fitted effect of over 60% in size;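 also: potency is read from the fitted curve at half-maximal effect; potency is for cytotoxicity meaning loss of cell viability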
Summary of the method: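 Viability read by CellTiter-Glo after 72 h compound exposure in dose-response of KB-3-1 and KB-8-5-11 (P-gp-high) cells. Hits needed AC50 < 10 uM, >50% maximum response and curve class -1.1 to -2.4. Cherry-picks retested ± tariquidar, including pcDNA/MDR-19 HEK-293 pair.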

[15] = qHTS profiling for inhibitors of Plasmodium falciparum (3D7) proliferation (AID 743322);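 also: infected erythrocytes exposed to compound for 72 h before lysis; 100% = DMSO vehicle wells and 0% = 0.29 µM artemisinin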; conditions: P. falciparum 3D7 proliferation; at 28.7 µM (top of the series)
Summary of the method: as §1

[16] = qHTS profiling for inhibitors of Plasmodium falciparum (DD2) proliferation (AID 743323; call rule not given here); conditions: lower = more inhibition; at 28.7 µM (top of the series)
Summary of the method: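 SYBR Green fluorescence (ex 485, em 535 nm) of lysed cultures gives parasite DNA content; wells normalized to artemisinin (0.29 uM) and DMSO controls. Infected red cells: 0.3% parasitemia, 2.5% hematocrit, 72 h, 37 C.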

[17] = qHTS profiling for inhibitors of Plasmodium falciparum (HB3) proliferation (AID 743324); conditions: Plasmodium falciparum HB3 blood-stage proliferation; at 28.7 µM (top of the series);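 also: 100% = DMSO vehicle wells and 0% = artemisinin-treated control wells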
Summary of the method: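 SYBR Green fluorescence (485 ex/535 em) of lysed cultures, incubated overnight at room temperature in the dark, quantifies parasite DNA. Infected erythrocytes at 0.3% parasitemia and 2.5% hematocrit were exposed 72 h; values normalized to DMSO and 0.29 uM artemisinin controls.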

[18] = qHTS Assay for Identifying Gametocytocidal Compounds (AID 743244);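 also: % is scaled to controls: 0 for no effect and ±100 for the full control effect; actives lower the fluorescent signal which means gametocytes are killed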; conditions: P. falciparum 3D7 stage III-V gametocytes, alamarBlue, 72 h; max response: stronger effect = lower value
Summary of the method: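 Viability read-out was resazurin reduction (alamarBlue, 24 h) measured at Ex 525/Em 598 nm. Beforehand, late-stage (III-V) 3D7 P. falciparum gametocytes at 20,000 cells/well were incubated with compound 72 h at 37C under 5% CO2.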

SMILES	parasite growth, % of DMSO control [1] [%]	parasite growth remaining, % of DMSO control (lower = more inhibition) [2] [%]	parasite growth, % of control (lower = inhibition) [3] [%]	growth, % of control [4] [%]	cell viability, % of control (lower = more cytotoxic) [5]	viability (% of control) [6]	Potency [7]	Potency [8]	Potency [9]	Potency [10]	Potency [11]	Potency [12]	Potency [13]	Potency [14]	remaining parasite growth % (stronger effect = lower value) [15] [%]	activity, percent of control [16] [%]	remaining proliferation (% of control), lower = more inhibition [17] [%]	max response [18]
CCCCCN=C(N)NN=Cc1c[nH]c2ccc(OC)cc12	7.63	7.01	22.5	6.26	38.7%	11.8%	inactive	inactive	6.62 µM (active)	6.62 µM (active)	4.18 µM (active)	10.5 µM (active)	–	–	–	–	–	–
C[C@H](NC(=O)C(C#N)=Cc1cccc(Br)n1)c1ccccc1	59.1	86.2	33.4	22	5.54%	4.37%	inactive	inactive	16.6 µM (active)	16.6 µM (active)	18.7 µM (active)	20.9 µM (active)	–	–	–	–	–	–
CC(=O)OCC(=O)[C@@]1(O)CC[C@H]2[C@@H]3CCC4=CC(=O)CC[C@]4(C)[C@@H]3C(=O)C[C@@]21C	68.4	–	–	96.5	108%	111%	inactive	inactive	inactive	inactive	inactive	–	inactive	–	–	–	–	–
CC1=C(C(=O)Nc2cc3cn[nH]c3cc2F)C(c2ccc(Cl)cc2F)N=C(c2ccnc(Cl)c2)N1 (configuration not stated)	13.2	36.2	21.1	10.9	4.15%	3.35%	inactive	inactive	18.7 µM (active)	26.4 µM (active)	16.6 µM (active)	–	–	20.6 µM (active)	–	–	–	–
c1ccc2c(Oc3nc(Nc4ccc(N5CCOCC5)cc4)c4ncn(C5CCCCC5)c4n3)cccc2c1	6.5	8.01	33.7	9.45	187%	100%	inactive	inactive	–	inactive	inactive	inactive	inactive	–	-0.456	1.45	-1.02	–
CN1[C@H]2CC(OC(=O)[C@@H](CO)c3ccccc3)C[C@H]1[C@H]1O[C@H]12 (some centres not stated)	–	–	–	107	189% [at 23.2 µM]	107% [at 23.2 µM]	inactive	inactive	inactive	inactive	inactive	–	–	–	–	–	–	–
CNC(=O)c1ccc(Nc2cc(Nc3ccccc3S(=O)(=O)C(C)C)c3cc[nH]c3n2)nc1	4.82	11.9	12.7	2.73	19.7%	3.36%	inactive	inactive	5.9 µM (active)	0.59 µM (active)	0.935 µM (active)	–	–	–	–	–	–	–
CCN(CC)CCCCNc1ncc2c(n1)N(C)C(=O)N(c1c(Cl)c(OC)cc(OC)c1Cl)C2	25.2	17.7	23.7	11.3	138%	50.4%	inactive	inactive	20.9 µM (active)	18.7 µM (active)	20.9 µM (active)	–	20.9 µM (active)	–	–	–	–	–
Cn1cc(C2=C(c3c4n(c5ccccc35)CCC(CN)C4)C(=O)NC2=O)c2ccccc21 (configuration not stated)	3.66	5.71	11	3.72	3.32%	2.84%	inactive	inactive	16.6 µM (active)	18.7 µM (active)	20.9 µM (active)	–	16.6 µM (active)	–	–	–	–	–
COc1cc(C(=O)NC2CCN(C)CC2)ccc1Nc1ncc2c(n1)N(C1CCCC1)CCC(=O)N2C(C)C	5.76	7.51	15.5	6.9	6.24%	2.49%	inactive	inactive	2.35 µM (active)	2.09 µM (active)	2.35 µM (active)	–	2.09 µM (active)	–	–	–	–	–
N#Cc1ccc(COC[C@H]2O[C@@H](n3c(NCc4ccc(Cl)c(Cl)c4)nc4c(N)ncnc43)[C@@H](O)[C@@H]2O)cc1	20.4	48.6	23.2	23.2	10.7%	3.42%	inactive	inactive	–	9.35 µM (active)	5.26 µM (active)	inactive	9.35 µM (active)	–	37.7	23.4	21.1	-16.6% (inactive)
CC(C)c1cnn2c(NCc3ccccc3)cc(NCCCCCCN)nc12	6.96	–	11.2	2.16	4.58%	3.93%	inactive	inactive	3.72 µM (active)	18.7 µM (active)	13.2 µM (active)	–	4.69 µM (active)	–	–	–	–	–
CC(=O)N[C@@H]1[C@H](O[C@@H]2c3ccc(c(Cl)c3)Oc3cc4cc(c3O[C@H]3O[C@H](CO)[C@@H](O)[C@H](O)[C@H]3NC(=O)CCCCCCCC(C)C)Oc3ccc(cc3Cl)C[C@H]3NC(=O)[C@H](N)c5ccc(O)c(c5)Oc5cc(O)cc(c5)[C@H](NC3=O)C(=O)N[C@H]4C(=O)N[C@H]3C(=O)N[C@@H]2C(=O)N[C@@H](C(=O)O)c2cc(O)cc(O[C@H]4O[C@H](CO)[C@@H](O)[C@H](O)[C@H]4O)c2-c2cc3ccc2O)O[C@H](CO)[C@@H](O)[C@@H]1O	395	99.1	–	675	82.7%	104%	inactive	inactive	–	inactive	inactive	inactive	inactive	inactive	–	–	–	–
COc1ccc(C[C@@H](C)[C@@H](C)Cc2ccc(OC)c(OC)c2)cc1OC	62.3	87.5	60.3	30.9	6.99%	8.52%	inactive	inactive	0.743 µM (active)	1.18 µM (active)	inactive	7.43 µM (active)	–	–	–	–	–	–
